# Sampled rows, rich in hits. Any-hit rate of the full collection: about 2.7%.
# HEK293 tox – cytotoxic in the GLP-1 receptor inverse agonist counter-screen. AID 624418. hit rate 0.13% among 410,000. Potency, µM (highest dose often 38.3 µM), inactives show at the top dose activity change, negative = inhibition, actives largely listed as inhibitors. HEK293 cAMP-luciferase reporter cells, luminescence, 24 h;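 note: loss of luciferase light is scored as toxicity; % is set by controls: 0 for no effect and ±100 for the full control effect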
#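 Luminescence readout: signal drop marks cytotoxicity. Plated cells grew 12 h at 37 °C, 5% CO2, received 23 nL compound for 24 h, then got luciferase reagent, read after 12 min at RT.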
# rTrxR1 inhibitor – blocks rat thioredoxin reductase 1; O89049; Potency, µM (series often up to 114 µM), for inactives: at the top dose activity change, negative = inhibition, hits mostly inhibitors; recombinant rTrxR1, NADPH fluorescence consumption, selenite substrate; hit rate 1% among 390,000; note: % is set by controls: 0 for no effect and ±100 for the full control effect; nearly all actives have a fitted effect of over 65% in size
#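 Rat TrxR1 (90 nM in the dispensed reagent) was pre-reduced with 400 uM NADPH for 5 min at room temperature, then incubated with compound for 15 min. After 400 uM selenite was added, NADPH fluorescence (Ex 340/Em 450 nm) was followed for 8 min.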
# TrxR1 substrate – rat thioredoxin reductase 1 substrate activity; purified TrxR1 substrate turnover, NADPH consumption readout; AID 588456; hit rate 0.01% among 390,000; Potency, µM (series often up to 114 µM), inactives show at the highest dose activity change, negative = substrate turnover; O89049; note: % is set by controls: 0 for no effect and ±100 for the full control effect; nearly all actives have a fitted effect of over 50% in size
#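 Rat TrxR1, dispensed at 90 nM, was prereduced with 400 uM NADPH (final) for 5 min at ~22 deg C, then incubated with compound 15 min before 400 uM selenite. A first-read NADPH fluorescence drop versus no-compound background flagged substrates.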
# GLP-1R inv ag – acts as inverse agonist at human GLP-1 receptor. Potency, µM (series often up to 38.3 µM), for inactives: at the highest dose activity change, negative = inhibition, usual class: inhibitors. HEK293 GLP-1R CRE-luciferase, luminescence, 24 h; GLP-1R form is constitutively active. AID 624417. P43220. hit rate 1.6% among 410,000; note: % is set by controls: 0 for no effect and ±100 for the full control effect; nearly all actives have a fitted effect of over 55% in size
# Target sequence (P43220 whole entry, looked up): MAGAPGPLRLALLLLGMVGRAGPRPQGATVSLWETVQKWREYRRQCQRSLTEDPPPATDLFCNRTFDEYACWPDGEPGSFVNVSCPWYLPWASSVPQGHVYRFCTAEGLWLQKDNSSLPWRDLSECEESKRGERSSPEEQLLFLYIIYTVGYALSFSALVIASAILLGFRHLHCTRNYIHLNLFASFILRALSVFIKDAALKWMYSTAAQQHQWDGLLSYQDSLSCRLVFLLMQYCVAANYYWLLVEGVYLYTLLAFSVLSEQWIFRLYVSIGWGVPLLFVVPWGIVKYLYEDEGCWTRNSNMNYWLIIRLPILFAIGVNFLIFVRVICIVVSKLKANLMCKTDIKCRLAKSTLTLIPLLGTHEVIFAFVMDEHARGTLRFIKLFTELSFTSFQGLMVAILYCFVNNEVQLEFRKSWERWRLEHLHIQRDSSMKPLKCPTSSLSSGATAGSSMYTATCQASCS
#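 Constitutively active GLP-1R drives a cAMP-responsive luciferase in stably transfected HEK293 cells; test compounds are added after overnight (12 h) attachment and left 24 hr, and signal loss in luminescence marks inhibition.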
# GLP1R ag – agonists of human GLP-1 receptor. P43220. HEK293 GLP-1R CRE-luciferase, luminescence, 4-6 h; cells express a hypersensitive GLP-1R form. Potency, µM (titrated, usually from 45.6 µM), without a hit: at the top dose activation, hits mostly activators. hit rate 0.007% among 380,000; note: % of control where 0% means no effect
# mIDH1 inhibitor – inhibitors of human mutant IDH1 R132H; AID 602179; IDH1-R132H enzyme, NADPH consumption, diaphorase/resazurin fluorescence; Potency, µM (highest dose often 76.6 µM), inactives show top-dose activity change, negative = inhibition, actives largely listed as inhibitors; hit rate 0.093% among 390,000; O75874; note: % is set by controls: 0 for no effect and ±100 for the full control effect; nearly all actives have a fitted effect of over 65% in size
#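 IDH1-R132H (0.5 ug/mL dispensed) in pH 7.5 Tris buffer was preincubated 30 min with compound, then given a substrate mix of 0.016 mM NADPH and 2 mM alpha-KG for 80 min at room temperature; remaining NADPH was read by diaphorase/resazurin fluorescence.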
# * hit, by the source's call; ? = inconclusive; nt = no result shown; [ ] = another dose, or the depositor's remark. Calls come from the whole dose curve; as a rule, active = well fitted curve in the direction sought with a large enough effect; inconclusive = small, poorly fitted or top-dose-only effect, or another doubt; inactive = no such curve, though single readings can be large; an effect the other way counts as inactive or inconclusive. Potency is the fitted concentration of half-maximal effect.
SMILES,HEK293 tox,rTrxR1 inhibitor,TrxR1 substrate,GLP-1R inv ag,GLP1R ag,mIDH1 inhibitor
Cc1ccccc1N1C(=O)c2sc3nc4c(c(=O)n3c2C1=O)CCC4,-1%,8.9µM*,-9%,68%,24%,-1%
COc1ccccc1NC(=O)N(Cc1ccccc1)c1ccccn1,13%,1%,-7%,7.1µM*,1%,12%
CCN1CCc2nc(SCC(=O)Nc3ccc(OC)cc3)c(C#N)cc2C1,-3%,18µM*,-1%,19%,3%,6%
Cc1occc1-c1nnc(SCC(=O)NC2CCCC2)n1-c1ccccc1,-4%,-5%,6%,11µM*,0%,-6%
Cc1ccc(CNC(=O)CCN2C(=O)COc3ccc(C)cc32)cc1,-6%,6%,4%,1%,0%,14%
CCN(CC)CCNC(=S)NC(=O)c1cn(-c2ccccc2)nc1-c1ccc(OC)cc1,?,3%,-5%,5µM*,19%,2%
Cc1oc2ccc(O)c(CN3CCN(C)CC3)c2c1C(=O)Nc1ccc(C(C)C)cc1,0%,23%,3%,6%,nt,23%
CCOC(=O)c1cc2c(ccn2C)n1CC(=O)N(Cc1ccccc1)c1ccccc1,-3%,2%,-8%,13µM*,1%,-4%
O=C(c1ccc2c(=O)n3c(nc2c1)CCCCC3)N1CCN(c2ccc(Cl)cc2)CC1,10%,15%[57.1 µM],5%[57.1 µM],7.1µM*,-4%,13%
CC1C/C(=C/c2cccn2C)C(=O)/C(=C/c2cccn2C)C1 (stereo unspecified),93%,?,-13%,13µM*,5%,7%
Cc1sc(NC(=O)c2ccco2)c(C(c2cccnc2)N2CCCC2)c1C (stereo unspecified),4%,7.9µM*,-2%,?,4%,-8%
Cc1ccc(C)c(N2CCN(C(=O)c3ccc4[nH]c(C)c(C)c4c3)CC2)c1,-27%,3%[57.1 µM],-6%[57.1 µM],7.9µM*,nt,-17%
COc1cc(NC(=O)c2ccc(Cl)cc2)c(OC)cc1NC(=O)CN1CCCCC1,?,14%[57.1 µM],-3%[57.1 µM],3.5µM*,19%,5%
CC(=O)N1CCN(C(=O)c2ccc(-c3ccccc3Cl)o2)CC1,-1%,-7%,-4%,12%,9%,0%
CCCCC(c1nnnn1Cc1ccco1)N1CCN(c2nc3ccccc3s2)CC1 (stereo unspecified),-5%,?,-1%,7.1µM*,3%,-1%
Cc1ccc(N=C2NC(=O)/C(=C/c3cccn3C)S2)cc1,?,17%,-4%,-27%,19%,10%
COc1ccc(-c2nnc(NC(=O)c3ccccc3C)o2)cc1,?,-4%,1%,10µM*,-3%,5%
CC(=O)c1c(C)[nH]c(C(=O)Nc2nc(C)cs2)c1C,-2%,29%[57.1 µM],11%[57.1 µM],2.2µM*,-1%,8%
COc1ccc(N2CCN(CCC(=O)c3ccc4ccccc4c3)CC2)cc1,14%,1.8µM*,5%,6%,2%,0%
O=C(CSc1nc2c(sc3ccccc32)c(=O)n1CCO)NCc1ccco1,2%,-7%,8%,0%,-10%,-1%
CCc1cccc(NC(c2nnc(-c3ccccc3)o2)c2ccc(F)cc2Cl)c1 (stereo unspecified),2%,14%[57.1 µM],2%[57.1 µM],6.3µM*,nt,-15%
Cc1ccc(S(=O)(=O)N2[C@@H](c3ccc(Cl)cc3)C(C(=O)O)=CC[C@H]2c2ccc(C(C)C)cc2)cc1,-11%,11%[57.1 µM],-4%[57.1 µM],6.3µM*,-3%,7%
Cc1cc(C)c(NC(=O)CNC(=O)CN(C)Cc2ccc(Br)s2)c(C)c1,-5%,8%,3%,6.3µM*,-7%,1%
COc1ccc(CN2CSC(=S)N(Cc3ccc(OC)cc3)C2)cc1,2%,14%,0%,?,19%,4%
CCN1CCN(c2ncc3c(n2)CCN(Cc2cc(F)cc(F)c2)C3)CC1,-27%,10%[57.1 µM],6%[57.1 µM],?,nt,-6%
SMILES,HEK293 tox,rTrxR1 inhibitor,TrxR1 substrate,GLP-1R inv ag,GLP1R ag,mIDH1 inhibitor
O=C(Nc1ccccc1Cl)c1ccc(F)c(S(=O)(=O)NCc2ccc(Cl)c(Cl)c2)c1,-16%,17%[57.1 µM],4%[57.1 µM],?,nt,1%
CCC(C)NC(=O)CSc1nc2cc3c(cc2c(=O)n1CCCC(=O)NCc1ccc2c(c1)OCO2)OCO3 (stereo unspecified),15%,12%[57.1 µM],1%[57.1 µM],11%,nt,1%
CCc1ccc(CN2CCC(Oc3ccc(C(=O)N4CCCC4)cc3)CC2)cc1,?,-15%,-15%,7.9µM*,-8%,2%
C(=C\c1nccc2ccccc12)/c1ccc(N2CCOCC2)cc1,nt,1%,-2%,nt,nt,nt
Cn1ccnc1SCC(=O)c1ccc(Cl)cc1,-14%,0%,6%,21%,3%,0%
COc1cc2[nH]c(Cl)c([N+](=O)[O-])c2cc1OC,-3%,1.4µM*,3%,33%,-1%,8%
CCOc1c(Cl)cc(C(=O)Nc2ccccc2-c2ccccc2)cc1Cl,38%,-6%,-7%,8.9µM*,-6%,3%
CCC(=O)Oc1c(S(=O)(=O)c2ccc(C)cc2)c(C)nn1C(C)(C)C,?,-5%[57.1 µM],-11%,?,-10%,0%
O=C1CN(C(=O)c2ccc(Br)o2)C(c2ccccc2)c2cc(F)ccc2N1 (stereo unspecified),-27%,-4%[57.1 µM],11%[57.1 µM],7.9µM*,6%,-4%
CCCN1C(=O)c2ccccc2NC1c1ccc(OC)c(CSc2ccccn2)c1 (stereo unspecified),5%,39%[57.1 µM],111%[57.1 µM],13µM*,17%,-7%
COc1ccc(-n2c(=O)c3sc4ccccc4c3n(Cc3ccccc3C)c2=O)cc1OC,3%,11%,4%,6%,-3%,-1%
CCOc1ccc(C(=O)CC(C(=O)O)N2CCN(Cc3ccccc3)CC2)cc1 (stereo unspecified),-7%,16µM*,-9%,?,-3%,2%
CCN(c1ccccc1)S(=O)(=O)c1nnc(NC(=O)c2ccccc2)s1,-2%,-12%,-10%,-17%,nt,-24%
Cc1ccc(/C=C2/C(=O)C3(C)CCC2C3(C)C)cc1 (stereo unspecified),nt,nt,nt,nt,5%,nt
Cc1cn(C)c(CC(=O)NCc2cccc(Cl)c2)c1C(=O)O,11%,9%[57.1 µM],-2%[57.1 µM],3%,nt,37%
O=C(NC1CCCCC1)C1COc2ccccc2O1 (stereo unspecified),11%,50µM*,-3%,-9%,8%,4%
CCCCCCCNC(=O)C1(CC2CC(c3ccccc3)=NO2)CCNCC1 (stereo unspecified),9%,?,5%,-7%,29%,2%
COc1ccc(S(=O)(=O)N(CC(=O)NCCc2ccccc2)c2ccc(Cl)cc2)cc1,3%,-2%,-3%,18%,1%,7%

# Bioassay records from PubChem.
